Results published in ChEMBL document CHEMBL3988442, “University of Dundee, Small-Polar-MMV Screening Library” (2021).
For some of these results: Potency and affinity values are given separately.

Assays:
Parameters in all cases: scale not given: direction of the effect not stated beside the values
[1] = biological target: Protein translocase subunit SecA (Escherichia coli (strain K12)) (UniProt P10408); assay: Assay to Identify E. coli SecA ATPase Inhibitors; type: functional; conditions: 30 µM
[2] = biological target: T1, Ubiquitin-activating enzyme e1, putative (Leishmania donovani (strain BPK282A1)) (UniProt E9BSI1); assay: Leishmania donovani Ubiquitin Activating Enzyme (LdE1); type: functional; conditions: 30 µM
T1 sequence (whole entry): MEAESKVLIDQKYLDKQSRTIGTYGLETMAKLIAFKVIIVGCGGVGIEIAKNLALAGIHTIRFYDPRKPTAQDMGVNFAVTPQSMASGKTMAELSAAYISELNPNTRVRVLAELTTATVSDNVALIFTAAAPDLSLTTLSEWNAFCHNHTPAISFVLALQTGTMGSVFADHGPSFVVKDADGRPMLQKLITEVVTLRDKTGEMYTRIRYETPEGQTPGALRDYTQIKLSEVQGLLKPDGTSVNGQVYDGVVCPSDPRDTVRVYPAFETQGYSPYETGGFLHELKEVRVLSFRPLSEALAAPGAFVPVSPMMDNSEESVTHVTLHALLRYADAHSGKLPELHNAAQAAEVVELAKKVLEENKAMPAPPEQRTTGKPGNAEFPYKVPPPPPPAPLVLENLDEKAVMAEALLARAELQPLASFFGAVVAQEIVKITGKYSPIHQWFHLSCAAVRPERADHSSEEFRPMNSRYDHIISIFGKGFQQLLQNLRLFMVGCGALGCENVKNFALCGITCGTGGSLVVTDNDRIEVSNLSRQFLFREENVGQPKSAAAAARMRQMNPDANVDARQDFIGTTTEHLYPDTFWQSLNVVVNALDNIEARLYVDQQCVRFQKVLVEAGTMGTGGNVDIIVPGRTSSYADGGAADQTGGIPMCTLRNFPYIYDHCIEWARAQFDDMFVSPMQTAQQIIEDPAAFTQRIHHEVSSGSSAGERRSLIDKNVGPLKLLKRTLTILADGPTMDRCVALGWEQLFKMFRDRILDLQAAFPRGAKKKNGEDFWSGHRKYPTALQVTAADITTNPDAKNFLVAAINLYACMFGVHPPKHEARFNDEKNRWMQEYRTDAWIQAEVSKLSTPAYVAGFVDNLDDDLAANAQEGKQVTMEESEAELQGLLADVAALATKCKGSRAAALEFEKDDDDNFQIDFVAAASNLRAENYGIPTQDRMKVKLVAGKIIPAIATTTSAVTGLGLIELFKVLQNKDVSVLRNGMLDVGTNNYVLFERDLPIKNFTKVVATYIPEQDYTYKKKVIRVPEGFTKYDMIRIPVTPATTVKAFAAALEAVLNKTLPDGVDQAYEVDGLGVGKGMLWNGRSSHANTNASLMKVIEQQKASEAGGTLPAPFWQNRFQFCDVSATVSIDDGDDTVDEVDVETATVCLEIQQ

[3] = biological target: AMP-activated protein kinase, AMPK (Homo sapiens) (UniProt P54646+O43741+P54619+Q9UGJ0+Q9Y478+Q13131+Q9UGI9); assay: AMP-dependent Kinase enzyme assay. An in vitro enzyme assay that detects ADP turnover that is directly proportional to AMPK activity. This uses naive AMPK that is activated during the assay with MK-8722; type: functional; conditions: 30 µM
[4] = biological target: Sialic acid-binding Ig-like lectin 9 (Homo sapiens) (UniProt Q9Y336); assay: Hs-Siglec9 ALPHAscreen SOP 20170721; conditions: 10 µM
Chain of Sialic acid-binding Ig-like lectin 9 (Homo sapiens) (Q9Y336 whole entry): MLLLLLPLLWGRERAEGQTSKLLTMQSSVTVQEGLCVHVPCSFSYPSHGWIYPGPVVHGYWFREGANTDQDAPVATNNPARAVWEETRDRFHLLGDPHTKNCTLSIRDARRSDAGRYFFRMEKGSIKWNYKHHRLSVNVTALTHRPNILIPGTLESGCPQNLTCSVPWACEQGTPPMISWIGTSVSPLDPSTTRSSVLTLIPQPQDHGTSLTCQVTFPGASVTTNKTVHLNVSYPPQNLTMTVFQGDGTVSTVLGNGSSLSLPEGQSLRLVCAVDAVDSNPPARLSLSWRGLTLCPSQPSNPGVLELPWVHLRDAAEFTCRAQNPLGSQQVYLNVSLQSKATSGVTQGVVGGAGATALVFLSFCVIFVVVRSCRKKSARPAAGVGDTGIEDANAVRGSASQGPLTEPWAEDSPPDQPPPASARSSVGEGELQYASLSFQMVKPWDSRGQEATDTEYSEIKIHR

Trypanosoma cruzi = assay: Trypanosoma cruzi phosphomannomutase and mannose-1-phosphate guanylyltransferase assay; type: functional; conditions: 10 µM
[5] = biological target: T2, Arginase-2, mitochondrial (Homo sapiens) (UniProt P78540); assay: in vitro enzyme assay to detect the production of urea directly proportional to the activity of Arginase II; type: functional; conditions: 33.3 µM; also: in the data most compounds retested in dose-response had high values
T2 sequence (whole entry): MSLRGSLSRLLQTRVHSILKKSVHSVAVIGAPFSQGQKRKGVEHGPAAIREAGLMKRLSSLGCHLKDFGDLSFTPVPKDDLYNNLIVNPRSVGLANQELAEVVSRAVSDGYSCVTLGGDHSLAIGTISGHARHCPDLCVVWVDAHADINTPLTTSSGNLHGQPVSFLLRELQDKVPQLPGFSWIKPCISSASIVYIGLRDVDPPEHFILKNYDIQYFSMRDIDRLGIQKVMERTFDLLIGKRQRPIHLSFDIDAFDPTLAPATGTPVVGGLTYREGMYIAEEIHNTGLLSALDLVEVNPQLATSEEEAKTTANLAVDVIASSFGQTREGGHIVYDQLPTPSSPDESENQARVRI

[6] = biological target: T3, Proteasome subunit beta (Trypanosoma cruzi) (UniProt O96673); assay: Trypanosoma cruzi proteasome chymotrypsin-like activity (TcProtChymo) assay.; also: in the data most compounds retested in dose-response had high values; type: functional; conditions: 9.37 µM
T3 sequence (whole entry): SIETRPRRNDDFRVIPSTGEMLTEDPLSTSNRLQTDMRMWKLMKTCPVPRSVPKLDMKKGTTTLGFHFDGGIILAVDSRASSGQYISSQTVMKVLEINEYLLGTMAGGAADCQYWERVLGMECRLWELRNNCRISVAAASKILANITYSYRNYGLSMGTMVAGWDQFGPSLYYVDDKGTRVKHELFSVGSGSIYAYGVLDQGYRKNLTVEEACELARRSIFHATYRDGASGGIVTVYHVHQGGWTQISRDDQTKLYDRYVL

Homo sapiens = species: Homo sapiens; assay: To identify inhibition of the IFN signalling (Jak-Stat) pathway via expression of an eGFP reporter gene under the control of an IFN-stimulated response element (ISRE) containing MxA promoter.; type: functional; conditions: 30 µM
[7] = biological target: T4, Tyrosyl-tRNA synthetase, putative (Trypanosoma cruzi (strain CL Brener)) (UniProt Q4DSP6); assay: Trypanosoma cruzi tyrosyl tRNA synthetase (TcYRS) _High Tyrosine SOP; type: functional; conditions: 30 µM; also: in the data most compounds retested in dose-response had high values
T4 sequence (whole entry): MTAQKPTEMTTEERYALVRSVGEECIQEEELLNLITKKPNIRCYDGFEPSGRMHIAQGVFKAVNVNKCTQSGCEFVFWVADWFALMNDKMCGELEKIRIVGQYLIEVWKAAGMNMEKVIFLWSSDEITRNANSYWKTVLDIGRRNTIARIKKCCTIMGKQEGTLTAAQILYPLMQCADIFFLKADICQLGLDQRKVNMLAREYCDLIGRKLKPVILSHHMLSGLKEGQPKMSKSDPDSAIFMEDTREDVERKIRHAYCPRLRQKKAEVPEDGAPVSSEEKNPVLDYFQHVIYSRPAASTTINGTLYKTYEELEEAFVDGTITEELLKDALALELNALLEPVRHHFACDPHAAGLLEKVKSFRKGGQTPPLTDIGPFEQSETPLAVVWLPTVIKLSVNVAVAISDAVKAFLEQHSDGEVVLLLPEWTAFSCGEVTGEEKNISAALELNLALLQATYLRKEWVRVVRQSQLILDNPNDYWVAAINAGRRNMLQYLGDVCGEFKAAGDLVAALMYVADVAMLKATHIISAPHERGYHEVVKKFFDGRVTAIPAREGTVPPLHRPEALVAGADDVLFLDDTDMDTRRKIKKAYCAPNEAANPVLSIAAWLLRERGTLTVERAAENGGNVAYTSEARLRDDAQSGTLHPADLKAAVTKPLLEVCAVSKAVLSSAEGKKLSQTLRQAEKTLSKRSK

[8] = biological target: T4, Tyrosyl-tRNA synthetase, putative (Trypanosoma cruzi (strain CL Brener)); assay: Trypanosoma cruzi tyrosyl tRNA synthetase (TcYRS) SOP; type: functional; conditions: 30 µM
[9] = biological target: Chromo domain-containing protein 1 (Saccharomyces cerevisiae (strain ATCC 204508 / S288c) (Baker's yeast)) (UniProt P32657); assay: ScCHD-1 Enzyme Inhibition Assay; type: functional; conditions: 30 µM; also: in the data most compounds retested in dose-response had high values
Chain of Chromo domain-containing protein 1 (Saccharomyces cerevisiae (strain ATCC 204508 / S288c) (Baker's yeast)) (P32657 whole entry, the tested form may be a part): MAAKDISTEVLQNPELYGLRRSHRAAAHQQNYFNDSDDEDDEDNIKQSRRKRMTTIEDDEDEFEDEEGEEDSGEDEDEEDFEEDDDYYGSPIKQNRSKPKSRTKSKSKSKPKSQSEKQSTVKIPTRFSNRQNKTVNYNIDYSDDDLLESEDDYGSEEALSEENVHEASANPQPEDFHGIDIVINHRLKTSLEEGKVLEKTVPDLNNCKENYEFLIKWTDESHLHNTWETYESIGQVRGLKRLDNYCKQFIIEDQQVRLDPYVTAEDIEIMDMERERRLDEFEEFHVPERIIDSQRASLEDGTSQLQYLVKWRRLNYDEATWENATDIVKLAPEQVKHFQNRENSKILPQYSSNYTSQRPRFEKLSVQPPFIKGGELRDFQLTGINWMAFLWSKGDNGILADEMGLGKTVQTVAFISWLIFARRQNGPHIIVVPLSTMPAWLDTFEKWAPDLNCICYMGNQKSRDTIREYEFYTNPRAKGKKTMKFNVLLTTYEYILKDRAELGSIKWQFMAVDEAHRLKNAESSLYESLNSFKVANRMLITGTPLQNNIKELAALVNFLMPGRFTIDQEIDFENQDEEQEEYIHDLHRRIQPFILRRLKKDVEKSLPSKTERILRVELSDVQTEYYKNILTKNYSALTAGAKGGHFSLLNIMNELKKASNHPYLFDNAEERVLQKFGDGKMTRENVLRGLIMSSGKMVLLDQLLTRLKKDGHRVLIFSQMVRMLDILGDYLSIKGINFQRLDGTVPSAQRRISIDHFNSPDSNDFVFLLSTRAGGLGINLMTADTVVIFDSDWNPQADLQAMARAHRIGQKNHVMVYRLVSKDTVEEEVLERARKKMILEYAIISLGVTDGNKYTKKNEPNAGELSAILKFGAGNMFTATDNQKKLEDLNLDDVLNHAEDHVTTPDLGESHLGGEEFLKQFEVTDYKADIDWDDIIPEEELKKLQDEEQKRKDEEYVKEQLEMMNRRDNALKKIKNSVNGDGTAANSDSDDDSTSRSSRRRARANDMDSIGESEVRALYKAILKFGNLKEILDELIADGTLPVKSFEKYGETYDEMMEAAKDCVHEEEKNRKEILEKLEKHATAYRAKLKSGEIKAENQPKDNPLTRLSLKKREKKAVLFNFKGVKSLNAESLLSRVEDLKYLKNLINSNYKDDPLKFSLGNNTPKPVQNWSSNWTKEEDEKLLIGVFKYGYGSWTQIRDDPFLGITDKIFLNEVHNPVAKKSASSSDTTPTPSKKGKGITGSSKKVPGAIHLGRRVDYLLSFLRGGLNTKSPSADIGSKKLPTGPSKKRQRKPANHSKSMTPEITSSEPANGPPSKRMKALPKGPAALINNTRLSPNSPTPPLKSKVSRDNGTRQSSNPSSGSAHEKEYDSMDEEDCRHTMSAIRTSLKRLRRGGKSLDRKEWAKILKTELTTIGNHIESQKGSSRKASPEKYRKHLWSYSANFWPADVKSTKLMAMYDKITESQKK

Chain of Protein translocase subunit SecA (Escherichia coli (strain K12)) (P10408 whole entry): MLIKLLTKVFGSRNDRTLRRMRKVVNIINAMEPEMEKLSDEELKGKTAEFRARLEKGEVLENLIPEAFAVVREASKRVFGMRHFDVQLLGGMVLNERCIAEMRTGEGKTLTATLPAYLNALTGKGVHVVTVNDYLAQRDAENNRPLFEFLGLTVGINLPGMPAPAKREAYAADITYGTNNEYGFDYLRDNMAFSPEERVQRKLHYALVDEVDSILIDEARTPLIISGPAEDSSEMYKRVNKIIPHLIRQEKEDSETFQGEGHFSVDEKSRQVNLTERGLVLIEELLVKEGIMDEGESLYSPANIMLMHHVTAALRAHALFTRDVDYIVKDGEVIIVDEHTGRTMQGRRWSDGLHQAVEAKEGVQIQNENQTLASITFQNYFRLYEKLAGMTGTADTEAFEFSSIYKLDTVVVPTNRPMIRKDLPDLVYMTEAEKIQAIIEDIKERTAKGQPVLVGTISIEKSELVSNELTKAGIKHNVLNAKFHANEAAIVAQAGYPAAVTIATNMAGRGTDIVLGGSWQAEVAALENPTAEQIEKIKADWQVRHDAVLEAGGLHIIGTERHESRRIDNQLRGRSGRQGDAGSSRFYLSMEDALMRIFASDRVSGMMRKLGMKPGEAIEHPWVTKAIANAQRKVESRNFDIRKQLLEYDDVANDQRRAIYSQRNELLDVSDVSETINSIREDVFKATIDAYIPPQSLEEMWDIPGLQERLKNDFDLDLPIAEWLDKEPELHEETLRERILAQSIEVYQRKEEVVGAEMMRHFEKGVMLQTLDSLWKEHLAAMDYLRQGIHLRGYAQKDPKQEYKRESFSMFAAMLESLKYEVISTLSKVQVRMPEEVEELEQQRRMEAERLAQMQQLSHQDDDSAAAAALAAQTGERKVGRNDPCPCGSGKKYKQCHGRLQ

Work on `O=C1[C@H]2CN(CC3CC3)C[C@H]2CN1Cc1cccc(F)c1` yielded a Percent Effect [1] of 1.22%, a Percent Effect [2] of -56.8% and a Percent Effect [3] of 4.89%. The Percent Effect [4] was 3.99%, the Percent Effect (Trypanosoma cruzi) was -0.0978% and the Percent Effect [5] was -0.955%. The Percent Effect [6] was 12.7%, the Percent Effect (Homo sapiens) was -14.7% and the Percent Effect [7] was 2.16%. The Percent Effect [8] was 2.56% and the Percent Effect [9] was 9.93%.

`CC(C)CN1CCCC2(CCN(C(=O)c3cnccn3)C2)C1` (stereo not drawn) gave a Percent Effect [1] of 2.12%, a Percent Effect [2] of -2.6% and a Percent Effect [3] of -0.541%. For the same compound, the Percent Effect [4] was 2.48%, the Percent Effect (Trypanosoma cruzi) was -4.24% and the Percent Effect [5] was -3.23%. It also gave a Percent Effect [6] of 3.13%, a Percent Effect (Homo sapiens) of 0.321% and a Percent Effect [7] of 3.17%. The Percent Effect [8] was -3.85% and the Percent Effect [9] was -5.96%.

Work on `CCS(=O)(=O)Nc1ccc(C(=O)NCCCN2CCCC2)cc1` yielded a Percent Effect [1] of -2.09%, a Percent Effect [2] of 13.2% and a Percent Effect [3] of 2.99%. The Percent Effect [4] was -3.93%, the Percent Effect (Trypanosoma cruzi) was -3.8% and the Percent Effect [5] was 0%. It also gave a Percent Effect [6] of 19.1%, a Percent Effect (Homo sapiens) of -9% and a Percent Effect [7] of 4.25%. The Percent Effect [8] was 7.79% and the Percent Effect [9] was -4.55%.

Compound `CC(C(=O)Nc1cccc(N2CCCCC2)c1)n1cncn1` (stereo not drawn) has a Percent Effect [1] of -7.36%, a Percent Effect [2] of 13.5% and a Percent Effect [3] of -9.41%. For the same compound, the Percent Effect [4] was 28.7%, the Percent Effect (Trypanosoma cruzi) was 3.11% and the Percent Effect [5] was -3.61%. The Percent Effect [6] was 10.3%, the Percent Effect (Homo sapiens) was 0.641% and the Percent Effect [7] was 5.42%. It also gave a Percent Effect [8] of 23.5% and a Percent Effect [9] of -10.9%.

`CCS(=O)(=O)N1CC[C@]2(C[C@@H](OCC3CC3)CO2)C1` showed a Percent Effect [1] of -5.7%, a Percent Effect [2] of 5.41% and a Percent Effect [3] of -4.19%. It also gave a Percent Effect [4] of 27.4%, a Percent Effect (Trypanosoma cruzi) of 6.94% and a Percent Effect [5] of -1.74%. For the same compound, the Percent Effect [6] was 13.3%, the Percent Effect (Homo sapiens) was 1.36% and the Percent Effect [7] was 8.6%. The Percent Effect [8] was 13.6% and the Percent Effect [9] was -6.86%.

For `COCC1CC2(CCN(C(=O)c3occc3C)CC2)CO1` (stereo not drawn), the Percent Effect [1] was -0.186%, the Percent Effect [2] was 2.6% and the Percent Effect [3] was 22.5%. For the same compound, the Percent Effect [4] was 0.84%, the Percent Effect (Trypanosoma cruzi) was -6.61% and the Percent Effect [5] was 4.52%. The Percent Effect [6] was 3.65%, the Percent Effect (Homo sapiens) was 5.99% and the Percent Effect [7] was -2.12%. It also gave a Percent Effect [8] of -1.28% and a Percent Effect [9] of -1.99%.

`Cc1nn(C)c(N2CCOCC2)c1CNC1CCN(C(C)(C)C)CC1` gave a Percent Effect [1] of -2.55%, a Percent Effect [2] of 20.2% and a Percent Effect [3] of -9.63%. The Percent Effect [4] was -2.51%, the Percent Effect (Trypanosoma cruzi) was -1.42% and the Percent Effect [5] was -0.38%. It also gave a Percent Effect [6] of 13.5%, a Percent Effect (Homo sapiens) of 10.5% and a Percent Effect [7] of 5.42%. It also gave a Percent Effect [8] of 16.5% and a Percent Effect [9] of -4.24%.

Work on `O=C1[C@H]2CC[C@H](CN(Cc3ccccc3OC(F)F)C2)N1CC1CC1` yielded a Percent Effect [1] of 2.17%, a Percent Effect [2] of 13.5% and a Percent Effect [3] of 8.9%. It also gave a Percent Effect [4] of 13.9%, a Percent Effect (Trypanosoma cruzi) of 4.05% and a Percent Effect [5] of 13.3%. It also gave a Percent Effect [6] of 17.1%, a Percent Effect (Homo sapiens) of 19% and a Percent Effect [7] of 7.94%. The Percent Effect [8] was 17.1% and the Percent Effect [9] was -1.8%.
